Bioassay records (PubChem BioAssay)
Compounds with a hit are over-represented: about 19% of the library has one in this group of screens.
HT1080 IDH1KD tx – kills HT-1080 cells with IDH1 knockdown | HT-1080 IDH1 knockdown viability, ATP luminescence, 48 h | Potency, µM (highest dose often 46.1 µM), usual class: cytotoxic | actives 2% (n = 360,000) | AID 686971
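After a 2 h attachment period, IDH1KD HT-1080 cells took pin-transferred compound for 48 h at 37 °C; ATP-based luminescence after 10 min room-temperature reagent incubation reported viability.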
IL-1B inflam inh – inflammasome signaling inhibition, IL-1 beta readout | THP-1 LPS/ATP IL-1B secretion, AlphaLISA, 16 h; hits give low values | activity change, % at 57.5 µM | actives 4.7% (n = 360,000); in the data active = activity change below about -50%; inconclusive = mostly about -30% to -49%
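THP-1 cells pretreated 1 hr with compounds (up to 57.5 uM final), then stimulated with LPS (250 ng/mL final) plus ATP (1.25 mM final); secreted IL-1B measured by AlphaLISA after 16 hr, decreased signal indicating inhibition.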
HT1080-NT tox – kills 2HG-producing HT-1080-NT fibrosarcoma cells; HT-1080-NT fibrosarcoma viability, CellTiter-Glo ATP luminescence, 48 h; Potency, µM (doses to about 46.1 µM), actives largely listed as cytotoxic; actives 1.6% (n = 360,000); AID 686970;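 also: NT is the 2HG producing partner of a matched IDH1 knockdown line; nearly all actives have a fitted effect of over 55% in size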
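Viability of the 2HG-overproducing fibrosarcoma line after 48 hours of compound exposure at 37 degrees C was determined by luminescence with CellTiter-Glo, and concentration-effect curves were then fitted and categorized.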
DT40 TDP1 CPT – DT40-hTDP1 cell growth loss with CPT; Potency, µM (titrated, usually from 46.2 µM), hits mostly inhibitors; AID 686979; chicken DT40 Tdp1-/-;hTDP1 cells + 20 nM CPT, ATP luminescence, 48 h; actives 12% (n = 420,000); also: nearly all actives have a fitted effect of over 55% in size
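Chicken DT40 Tdp1-/- cells complemented with human TDP1, 400 cells/well, exposed to compounds plus 20 nM camptothecin for at least 48 h at 37 C; viability read as ATP content by CellTiter-Glo luminescence.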
DT40 TDP1 no CPT – qHTS for Inhibitors of human tyrosyl-DNA phosphodiesterase 1 (TDP1): qHTS in cells in absence of CPT | AID 686978, 2013 | Potency, µM (series often up to 46.2 µM), actives largely listed as inhibitors | actives 15% (n = 420,000) | DT40 Tdp1-/- hTDP1 cells, no CPT, ATP luminescence, 48 h; also: nearly all actives have a fitted effect of over 55% in size
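Compound effects on proliferation are scored in DT40 Tdp1-/-;hTDP1 cells in the absence of CPT. ATP levels (CellTiter-Glo luminescence) are recorded after a ≥48 hr, 37 °C incubation.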
Of the large screens only hits and unclear results are named; the others gave an inactive call. Unless noted, calls follow the shape of the dose curve; as a rule, active = well fitted curve in the direction sought with a large enough effect; inconclusive = small, poorly fitted or top-dose-only effect, or another doubt; inactive = no such curve, though single readings can be large; an effect the other way counts as inactive or inconclusive.

CN1CCN(c2ccc(S(=O)(=O)N3CCOCC3)cc2NC(=O)COc2ccc(C#N)cc2)CC1	IL-1B inflam inh inconclusive
CCOC(=O)N1CCN(CC(O)COc2ccc(OC)cc2C(C)(C)C)CC1 (stereo not given)	DT40 TDP1 CPT inconclusive, DT40 TDP1 no CPT inconclusive
CCO[C@H]1OC(C(=O)N2CCN(Cc3ccc4c(c3)OCO4)CC2)=C[C@@H](c2csc3ccccc23)[C@@H]1CCCO	HT1080 IDH1KD tx inconclusive, IL-1B inflam inh -61, HT1080-NT tox inconclusive, DT40 TDP1 CPT inconclusive, DT40 TDP1 no CPT inconclusive
COC(=O)CCCC1=CC2=CC(=O)C(C)(OC(=O)c3cccs3)C(=O)C2=CN1CCc1c[nH]c2ccccc12 (stereo not given)	none
COc1ccc(Nc2ncc(C(=O)N3CCN(c4ccc(OC)cc4)CC3)c3ccccc23)cc1	DT40 TDP1 CPT 23µM, DT40 TDP1 no CPT 16µM (no result: HT1080 IDH1KD tx, IL-1B inflam inh, HT1080-NT tox)
CCN(CC)CCCNC(=O)c1ccc2c3n(nc2c1)-c1ccc(Cl)cc1CO3	IL-1B inflam inh -60, DT40 TDP1 CPT inconclusive, DT40 TDP1 no CPT 16µM
CCCCC1(Br)C(=O)N(c2ccccc2)N(c2ccccc2)C1=O	DT40 TDP1 CPT inconclusive, DT40 TDP1 no CPT 16µM
CC(C)N1CCCC(C)(C(=O)Nc2cccc(Oc3ccccc3)c2)C1 (stereo not given)	DT40 TDP1 CPT inconclusive, DT40 TDP1 no CPT 13µM
Cc1cc(NC(=O)CN2CCC(C)CC2)nc2c1c(=O)oc1ccccc12	DT40 TDP1 CPT inconclusive, DT40 TDP1 no CPT 20.6µM (no result: HT1080 IDH1KD tx, IL-1B inflam inh, HT1080-NT tox)
O=C(Nc1cccc(NC(=O)c2ccccc2Cl)c1)c1ccc(F)cc1	DT40 TDP1 CPT inconclusive, DT40 TDP1 no CPT inconclusive
CCN(CC)c1ccc(/C=N/O)cc1	none
COc1ccc(S(=O)(=O)N2CCc3cc(OC)c(OC)cc3C2)cc1	DT40 TDP1 CPT inconclusive
COCCN(Cc1ccc(C)cc1)C(=O)[C@H]1O[C@@H](n2cnc3c(N)ncnc32)[C@H](O)[C@@H]1O	none
COc1ccc(C2C(C#N)C(C#N)N3CCCN23)cc1 (stereo not given)	none
COC(=O)[C@H](CC(C)C)NCc1cccc(CN[C@@H](CC(C)C)C(=O)OC)c1	DT40 TDP1 CPT inconclusive
CCOC(=O)/C=C/C(=O)OCC(=O)Nc1c(Cl)cccc1Cl	IL-1B inflam inh -54, DT40 TDP1 CPT inconclusive
CCCNC(=O)C1(C)CCCN(Cc2ccc(C(F)(F)F)cc2)C1 (stereo not given)	HT1080-NT tox inconclusive, DT40 TDP1 CPT 21µM, DT40 TDP1 no CPT inconclusive
CC1(C(=O)Nc2cccc(Oc3ccccc3)c2)Cc2c(-c3ccc4c(c3)OCO4)ccnc2O1 (stereo not given)	HT1080 IDH1KD tx inconclusive, HT1080-NT tox inconclusive, DT40 TDP1 CPT inconclusive, DT40 TDP1 no CPT 13µM
C=C(C)C(=O)Nc1cccc(C2=NOC3(C2)C[C@H](C(N)=O)N(C(=O)/C=C/C)C3)c1 (stereo not given in full)	none
COCCOC(=O)c1c(C)nc(SCC(=O)Nc2ccc(C)cc2)c(C#N)c1-c1ccco1	DT40 TDP1 CPT inconclusive, DT40 TDP1 no CPT inconclusive
CC(C)c1ccccc1NC(=O)COC(=O)C1(C)CC1(Cl)Cl (stereo not given)	none
Cc1ccccc1C(=O)N1CCC2CC1c1cc(-c3ccc(F)cc3)ccc12 (stereo not given)	DT40 TDP1 CPT inconclusive, DT40 TDP1 no CPT 18µM
COc1ccc(C2=CCCCCC2)cc1OC	DT40 TDP1 CPT inconclusive, DT40 TDP1 no CPT 12µM
Cc1ccc(NC(=O)COC(=O)c2cccc(C)c2[N+](=O)[O-])cc1S(=O)(=O)N1CCCCC1	DT40 TDP1 CPT 16µM, DT40 TDP1 no CPT inconclusive
Cc1ccccc1OCC(=O)N(Cc1ccc(N(C)C)cc1)CC1CCCO1 (stereo not given)	DT40 TDP1 CPT inconclusive, DT40 TDP1 no CPT 20.6µM (no result: HT1080 IDH1KD tx, IL-1B inflam inh, HT1080-NT tox)
CCOc1ccc(C(=O)CCC(=O)Nc2ccc(C)c(S(=O)(=O)N3CCCCC3)c2)cc1	DT40 TDP1 no CPT 16µM
CCOc1cc(N2CCOCC2)c(OCC)cc1NS(=O)(=O)c1ccc(Cl)s1	HT1080 IDH1KD tx 4.1µM, HT1080-NT tox inconclusive, DT40 TDP1 CPT 4.6µM, DT40 TDP1 no CPT 2.9µM
Cc1ccccc1C(=O)N1CCC(C(=O)NN2C(=O)NC3(CCCCC3)C2=O)CC1	none
CC(Oc1ccccc1)C(=O)NC1CCCCCCC1 (stereo not given)	none
Cc1nc(CS(=O)c2ccc(Cl)cc2)cc(NCc2ccc(Cl)cc2Cl)n1 (stereo not given)	HT1080 IDH1KD tx inconclusive, IL-1B inflam inh -77, HT1080-NT tox inconclusive, DT40 TDP1 CPT 15µM, DT40 TDP1 no CPT 21µM
CCc1nc2ccc(C(=O)Nc3cc(-c4ccccc4)ccc3OC)cn2c1N(C)Cc1ccc(OC)cc1	IL-1B inflam inh inconclusive, DT40 TDP1 CPT 7.3µM, DT40 TDP1 no CPT 8.2µM
